Consider 57 molecules from PubChem BioAssay AID449762 (Southern Research Specialized Biocontainment Screening …, 2010).

The structures appear in SMILES notation. Hit rate of the full screen: of about 330,000 compounds, about 1,900 (0.58%) were called active. About 4% were inconclusive and are not listed. Rule as the data show it: inconclusive = inhibition above about 70% without an active follow-up result; inactive = below that. The list is a sample of the results. Entries with a potency or affinity are not part of this list.

This assay in a line: M. tuberculosis growth inhibition, HTS (AID 449762).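 Also: bacterial growth assessed after seven days of incubation.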 To be noted: M. tuberculosis H37Rv growth inhibition, 7H9 media; at 25 µM; stronger effect = higher value.
In the case of `Cc1ccc(-c2nc3ncccn3c2Nc2ccc3c(c2)OCCO3)o1`, the inhibition is 3.72% (inactive).

In the case of `Cc1ccc(-c2nc3ncccn3c2Nc2ccc3c(c2)OCO3)o1`, the inhibition was 3.61% (inactive).

In the case of `CCOc1ccc(NS(=O)(=O)c2cc(C(=O)N3CCCC3)ccc2Cl)cc1`, the inhibition was 5.65% (inactive).

Turning to `Cc1ccc(NC(=O)c2ccc(OCC3CCCO3)cc2)nc1` (configuration not stated), the inhibition was 16.9% (inactive).

With `Oc1ccc(C[C@H]2CNCCN2CC2CCCCC2)cc1`, the inhibition was 7.27% (inactive).

Turning to `Oc1ccc(C[C@@H]2CNCCN2CC2CCCCC2)cc1`, the inhibition is -3.4% (inactive).

As for `CCOC(=O)c1cc(-c2ccc3c(c2)OCCO3)n[nH]1`, the inhibition is -1.75% (inactive).

Turning to `OCCN(CCCn1c(-c2ccncc2)nc2ccccc21)c1nc(CN2CCCCC2)cs1`, the inhibition is -3.74% (inactive).

For the molecule `O=C(NNc1cc(N2CCOCC2)nc(N2CCOCC2)n1)c1ccc(Cl)c(Cl)c1`, the inhibition is -10.6% (inactive).

Turning to `CC(C)(C)c1ccc(C(=O)NNc2cc(N3CCOCC3)nc(N3CCOCC3)n2)cc1`, the inhibition is 1.03% (inactive).

Take `O=C(CSc1nc2cc(Cl)ccc2o1)N1CCOCC1`: the inhibition is 0.49% (inactive).

As to `CCN1CCN(Cc2ccc(NC(=O)c3cc(NC(=O)c4ccc5n[nH]nc5c4)cc(OC)c3)cc2C(F)(F)F)CC1`, the inhibition was 12.9% (inactive).

`CCN1CCN(Cc2ccc(NC(=O)c3cc(NC(=O)c4ccno4)cc(OC)c3)cc2C(F)(F)F)CC1`: the inhibition is 66.3% (inactive).

As for `CC(=O)NCCC(=O)Nc1cccc(S(=O)(=O)N(C)c2ccccc2)c1`, the inhibition is -0.05% (inactive).

For `Cc1ccccc1OCC(=O)N/N=C/c1ccccn1`, the inhibition is -4.77% (inactive).

With `O=C(NC1(C(F)(F)F)NC(=O)N(C2CCCCC2)C1=O)C1CC1` (configuration not stated), the inhibition was -5.69% (inactive).

As to `CCOC(=O)c1c(C)[nH]c(N=Nc2cccc(C)c2)c1C`, the inhibition was 15.8% (inactive).

For the molecule `CCOC(=O)c1c(C)[nH]c(N=Nc2cc(C(=O)O)cc(C(=O)O)c2)c1C`, the inhibition was -2.43% (inactive).

Regarding `COc1ccc(N2C(=O)/C(=C/c3cc(C)n(-c4ccc(C)cn4)c3C)C(=O)NC2=S)c(OC)c1`, the inhibition is 3.48% (inactive).

Regarding `COc1cc(/C=N/OCC(=O)Nc2cc(C)on2)ccc1OCc1ccccc1`, the inhibition was -2.24% (inactive).

For the molecule `COc1ccc(/C=N/OCC(=O)Nc2cc(C)on2)cc1OC`, the inhibition was -6.14% (inactive).

`CSCC(=O)Nc1cc(C)on1`: the inhibition was 7.76% (inactive).

In the case of `Cc1cc(NC(=O)C(Cl)(Cl)Cl)no1`, the inhibition was -0.63% (inactive).

Take `CCCn1c(SCC(=O)Nc2ccccc2N2CCOCC2)nc2c1c(=O)n(C)c(=O)n2C`: the inhibition is -9.47% (inactive).

For the molecule `CN(CCOc1ccc(Cl)cc1)C(=O)C1CCN(C(=O)c2ccc(F)cc2)CC1`, the inhibition is -0.37% (inactive).

Turning to `CCC(NC(=O)c1cc(COc2cncc(Cl)c2)on1)c1ccncc1` (configuration not stated), the inhibition was 4.32% (inactive).

`CCC(NC(=O)c1cc(COc2cncc(Cl)c2)on1)c1ccc(C)cc1` (configuration not stated): the inhibition is 27.5% (inactive).

For `COc1cccc(NC(=O)CN(C)C(=O)c2ccccc2Sc2ccccc2C#N)c1`, the inhibition is -24% (inactive).

With `CCOC(=O)c1cc(NC(=O)c2ccccc2)c(=O)n2c1oc1ccccc12`, the inhibition was -3% (inactive).

With `Oc1c(C(c2cccs2)N2CCN(c3ccccc3)CC2)ccc2cccnc12` (configuration not stated), the inhibition was 30.5% (inactive).

For the molecule `Oc1c(C(c2ccccn2)N2CCCCC2)cc(Cl)c2cccnc12` (configuration not stated), the inhibition was 3% (inactive).

For the molecule `COC(=O)Cc1ccc(NC(=S)N2CCC(Cc3ccccc3)CC2)cc1`, the inhibition is 6.07% (inactive).

As to `O=C(C1=C[C@H](c2coc3ccccc3c2=O)C[C@H](OCCCCO)O1)N1CCN(Cc2ccccc2)CC1`, the inhibition is 39.2% (inactive).

For the molecule `CC(CC(=O)Nc1cc([N+](=O)[O-])ccc1Cl)c1ccccc1` (configuration not stated), the inhibition is 3.48% (inactive).

For the molecule `CC(CC(=O)Nc1ccc(F)c([N+](=O)[O-])c1)c1ccccc1` (configuration not stated), the inhibition was -6.24% (inactive).

Turning to `CSCC[C@H](NC(=O)C1CCN(S(=O)(=O)c2ccc(C)cc2)CC1)C(=O)NCC1CCCO1` (some centres not stated), the inhibition was -8.31% (inactive).

With `Cc1occc1-c1nnc(SCc2nnc(-c3ccc(Cl)cc3)o2)n1C`, the inhibition was -6.71% (inactive).

Regarding `C[C@@H]1C[C@H]2[C@@H]3CCC4=CC(=O)C=C[C@]4(C)[C@@]3(F)[C@@H](O)C[C@]2(C)[C@H]1C(=O)CO`, the inhibition is 18.9% (inactive).

On to `Cc1cccc(C)c1NC(=O)Cn1nnc(-c2ccc(CN3CCC(C)CC3)cc2)n1`, for which the inhibition was 5.96% (inactive).

As to `COC(=O)N/N=C\c1ccccc1OC/C=C/c1ccccc1`, the inhibition is 7.83% (inactive).

`CCOc1ccc(-c2cc(C)[n+](CCN3CCOCC3)c(-c3ccc(OCC)cc3)c2)cc1`: the inhibition is 12.3% (inactive).

On to `CCOc1ccc(-c2cc(C)[n+](CCO)c(-c3ccc(OCC)cc3)c2)cc1`, for which the inhibition is 4.23% (inactive).

`COC(=O)/C(=C/Nc1ccccc1)[N+](=O)[O-]`: the inhibition was -4.18% (inactive).

With `Cc1ccc(NC(=O)CS(=O)CC(=O)N(CC(=O)NC2CCCC2)c2ccc3c(c2)OCCO3)cc1` (configuration not stated), the inhibition is -4.13% (inactive).

Consider `COc1ccc(CNCc2ccc3ccccc3c2)c(OC)c1`, for which the inhibition is 12.2% (inactive).

On to `CCn1c2ccccc2c2cc(CN3CCN(S(=O)(=O)CC)CC3)ccc21`, for which the inhibition was 10.3% (inactive).

For `CCn1c2ccccc2c2cc(CN3CCN(S(C)(=O)=O)CC3)ccc21`, the inhibition is 7.91% (inactive).

For the molecule `COc1cccc(CNCc2ccc(OC)cc2OC)c1`, the inhibition was 1.71% (inactive).

`CCn1cc(C(=O)N2CCCC(CO)(Cc3ccccc3C)C2)cn1` (configuration not stated): the inhibition was 0.25% (inactive).

As for `COc1cc2oc(=O)ccc2cc1[C@H](O)[C@@H](O)C(C)(C)O`, the inhibition is -11.1% (inactive).

In the case of `COc1ccc(-c2c[n+](CC(=O)c3ccccc3)c3n2CCCCC3)cc1`, the inhibition was 1.09% (inactive).

Take `COc1ccc(-c2c[n+]3c(n2-c2ccccc2)CCCCC3)cc1`: the inhibition is -4.08% (inactive).

In the case of `CSc1nn(-c2ccc(C(=O)OC(C(=O)NC(N)=O)C(C)C)cc2)c(=S)s1` (configuration not stated), the inhibition is 50.6% (inactive).

`CC(C)NC(=O)NC(=O)COC(=O)c1ccc(OC(F)(F)F)cc1`: the inhibition was 14.2% (inactive).

Turning to `O=C(CN1CCN(S(=O)(=O)c2cccc(F)c2)CC1)NCC1(N2CCOCC2)CCCCC1`, the inhibition is 6.01% (inactive).

As for `CC(C)(C)C(=O)Nc1cc(C(F)(F)F)ccc1-n1ccnc1`, the inhibition was -0.21% (inactive).

Turning to `Fc1ccc(-n2c(Cn3nnc4ccccc43)n[nH]c2=S)cc1`, the inhibition was -5.75% (inactive).

What is called inhibition is the relative decrease from the control value, in per cent.
